From PubChem
Sampled rows, rich in hits. Any-hit rate of the full collection: about 5.3%.
MARV entry inh – qHTS for inhibitors of binding or entry into cells for Marburg Virus; Marburg virus pseudotyped entry inhibition, cell reporter; 1.8% of 300,000 active; Potency, µM (titrated, usually from 37.8 µM), for the others: at the top dose activity change, negative = inhibition, usual class: inhibitors; calls by dose curve; tested in HEK293 cells
HCV inh – qHTS Assay for Inhibitors of Hepatitis C Virus (HCV); Huh7.5.1 HCVcc-Cre infection, luciferase reporter, 44 h; Potency, µM (top dose mostly 41.8 µM), for inactives: at the top dose activity change, negative = inhibition, most hits filed as inhibitors; 3.4% of 340,000 active; active = well fitted inhibition curve with a large enough effect; inconclusive = small, poorly fitted or top-dose-only effect, or another doubt; inactive = no such curve, though single readings can be large or run the other way
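1,000 cells/well; 4 h culture; + compound; + HCVcc-Cre (~0.5 moi); 44 h; luciferase substrate, RT 15 min; read 15 sec.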
VACV Venus inh – qHTS for Stage-Specific Inhibitors of Vaccinia Orthopoxvirus: Venus Reporter Primary qHTS | Vaccinia virus Venus reporter expression, fluorescence | Potency, µM (highest dose often 36.5 µM), for the others: at the top dose activity change, negative = inhibition, hits mostly inhibitors | 0.46% of 330,000 active; calls by dose curve; tested in A549 cells; also: nearly all actives have a fitted effect of over 30% in size
Lassa entry inh – qHTS for Inhibitors of binding or entry into cells for Lassa Virus | Lassa virus pseudotype entry inhibition, cell reporter | Potency, µM (top dose mostly 37.9 µM), without a hit: top-dose activity change, negative = inhibition, most hits filed as inhibitors | 1.2% of 300,000 active; calls by dose curve; tested in HEK293 cells; also: nearly all actives have a fitted effect of over 50% in size
Vaccinia mCherry – qHTS for Stage-Specific Inhibitors of Vaccinia Orthopoxvirus: mCherry Reporter Primary qHTS; Vaccinia virus mCherry reporter infection, fluorescence; Potency, µM (series often up to 36.5 µM), for the others: at the highest dose activity change, negative = inhibition, hits mostly inhibitors; 0.63% of 310,000 active; AID 720579, 2013; calls by dose curve; tested in A549 cells; also: nearly all actives have a fitted effect of over 35% in size
FMDV antiviral – High Throughput Screening for Foot and Mouth Disease Virus Antivirals | 1.2% of 410,000 active | FMDV antiviral cell-based qHTS | Potency, µM (series often up to 57.9 µM), without a hit: at the highest dose activity change, negative = inhibition, most hits filed as inhibitors; calls by dose curve; tested in HEK293T cells; also: read-out not given here; nearly all actives have a fitted effect of over 45% in size
Active calls of the source: *; i = inactive; u = inconclusive; x = no result given; ! = not active in a repeat; [ ] = dose if it differs, or a comment. % is scaled to controls: 0 for no effect and ±100 for the full control effect; potency is read from the fitted curve at half-maximal effect.

SMILES	MARV entry inh	HCV inh	VACV Venus inh	Lassa entry inh	Vaccinia mCherry	FMDV antiviral
CCOC(=O)c1[nH]c2c(c1C)C(=O)CC(c1ccc(OC)c(OC)c1)C2 (centres undefined)	-20.3%	u	-26.5%	-6.2%	x	-9.9%
COc1ccc(NC(=O)c2ccc(Cl)c(S(=O)(=O)N3CC(C)OC(C)C3)c2)cn1 (centres undefined)	x	3.16µM*	x	x	x	u
CNC(=O)/C(C#N)=C/c1c(N(Cc2ccccc2)Cc2ccccc2)nc2ccccn2c1=O	15.8µM*	u	u	11.2µM*	-19.7%	-22.9%
COc1cc(C(=O)Nc2ccc3nc4n(c(=O)c3c2)CCCCC4)cc(OC)c1OC	-14.7%[46.1 µM]	11.2µM*	-1.0%[7.34 µM]	-12.2%[46.1 µM]	-10.1%[7.34 µM]	10µM*!
CN1CCN(c2ccc(S(=O)(=O)N3CCCCC3)cc2NC(=O)/C=C/c2ccc(Cl)c([N+](=O)[O-])c2)CC1	u	u	-27.0%	12.6µM*	-10.0%	u
Cc1nc(SCC(=O)Nc2c(C)n(C)n(-c3ccccc3)c2=O)c2cnn(-c3ccccc3)c2n1	x	25.1µM*	x	x	x	u
O=C(c1ccco1)N1CCN(S(=O)(=O)c2ccc(Br)cc2)CC1	x	13.8%	x	x	x	-4.5%
O=C(Nc1nc(-c2ccccc2)cs1)c1ccc2c(=O)n3c(nc2c1)CCCCC3	-7.6%	2.51µM*	x	x	x	15.8µM*
COc1ccccc1NC(=O)Nc1nc(CC(=O)NCc2ccc(F)cc2)cs1	u	7.08µM*	u	-1.2%	u	39.8µM*
CCCN1C(=O)/C(=C/c2cc(C)n(C)c2C)SC1=Nc1ccc(OC)cc1	u	u	u	u	x	-22.3%
CCC(C)C(=O)OC1CCC=C2C=CC(C)C(CCC3CC(O)CC(=O)O3)C21 (centres undefined)	22.5%	4.8%	-16.4%	20.5%	-20.6%	-19.3%
NC1=NC[C@H](Cc2ccccc2)N1CCCCC1CCCCC1	x	-3.1%[8.37 µM]	u	x	u	u
Cc1nc(N2CCN(c3ccccn3)CC2)c2c(C)c(C(=O)Nc3ccc(F)cc3Cl)sc2n1	x	u	x	x	x	11.2µM*
COc1ccc(NC(=O)c2ccc3c(=O)n4c(nc3c2)CCCCC4)cc1	14.8%[46.1 µM]	u	-12.6%	u	-10.6%	-8.2%
CC(Oc1ccc(F)cc1)C(=O)Nc1cc(S(=O)(=O)N2CCCCC2)ccc1N1CCN(C)CC1 (centres undefined)	x	-20.6%	x	x	x	-14.1%
c1ccc2c(NC3CCNCC3)nc(-c3ccoc3)nc2c1	x	x	x	x	x	-12.2%
COc1ccc(/C=N/NC(=O)c2cc(OC)c(OC)c(OC)c2)cc1CN1CCc2cc(OC)c(OC)cc2C1C (centres undefined)	14.1µM*	2µM*	-16.3%	-20.1%	-11.3%	-8.0%
COc1cc(=O)n2c(c1C(=O)NCc1ccc3c(c1)OCO3)CCN(C(=O)c1cccc(F)c1)CC2	x	x	-0.4%	x	-5.5%	-11.6%
Cc1c(C(=O)Nc2ccc3c(c2)OCCO3)sc2ncnc(N3CCCCC3C)c12 (centres undefined)	x	11.2µM*	x	x	x	u
Clc1ccc(OCCCCCN2CCCC2)c(Br)c1	u	10µM*	-1.3%	u	-13.1%	-0.3%
COc1ccc(NC(=O)c2sc3ncnc(N4CCN(c5ccccn5)CC4)c3c2C)cc1Cl	x	6.31µM*	x	x	x	u
COc1ccc(C(=O)O/N=C(\N)c2ccc(OC)c(OC)c2)c(OC)c1	1.2%	12.6µM*	x	x	x	16.1%
O=C(CCl)Nc1cccc2ncccc12	u	12.6µM*	u	u	3.55µM*	-14.0%
COc1cc(C)ccc1OCCSc1nc2ccc(NC(=O)c3ccc(F)cc3)cc2s1	-14.8%[46.1 µM]	x	-4.4%	9.1%[46.1 µM]	i	u
CCOc1ccccc1C(=O)NC1CCN(Cc2ccccc2)CC1	-25.9%	-19.2%	-10.1%	1.6%	-3.2%	-5.0%
